Results: a collection of fitness landscapes (doi:10.1016/j.celrep.2020.107928)
Over roughly 81,000 sequences, “one-hybrid fitness for binding NBS DNA” has its median near -0.1; the highest 2% begin near 0.36. Only a selection was taken, and the highest values are over-represented in it overall.

B1: Caulobacter ParB omega fusion; a variant is named by its letters at X, in order, B8GW30 (parent)
chain: MESVVVGEPGMSEGRRGLGRGLSALLGEVDAAPAQAPGEQLGGSREAPIEILQRNPDQPRRTFREEDLEDLSNSIREKGVLQPILVRPSPDTAGEYQIVAGERAWRAAQRAGLKTVPIMVRELDDLAVLEIGIIENVQRADLNVLEEALSYKVLMEKFERTQENIAQTIGKSXSHVANXMRLLXLPDEVQSYLVSGELTAXHARAIAAAADPVALAKQIIEGGLSVRETEALARKAPNLSAGKSKGGRPPRVKDTDTQALESDLSSVLGLDVSIDHRGSTGTLTITYATLEQLDDLCNRLTRGI

Variants of: B1
Experiment: one-hybrid fitness for binding NBS DNA (the Noc-binding site; scaled: cognate 1, non-cognate 0); higher = stronger binding
Details: with NBS DNA site
Outline: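 Fitness is the rescaled log change in variant-to-wild-type read ratio, measured by Illumina sequencing of plasmids before and after bacterial one-hybrid selection. The scale puts cognate at 1 and non-cognate at 0. Selection of Caulobacter ParB libraries, four specificity codons randomised, took place in E. coli USO with a HIS3 reporter, site 19 bp from the promoter, over 48 hours at 37°C on M9-minus-histidine with 0.1 mM IPTG and 5 mM 3-AT.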

Row | Variant | one-hybrid fitness for binding NBS DNA
1 | FSRL | ≤ 0.2
2 | GGQY | ≤ 0.2
3 | MRLP | ≤ 0.2
4 | AHPF | ≤ 0.2
5 | YNKI | ≤ 0.2
6 | KTLA | ≤ 0.2
7 | NNIC | ≤ 0.2
8 | PFKH | ≤ 0.2
9 | HTRG | ≤ 0.2
10 | QMYS | 0.405
11 | QMLS | 0.317
12 | QMYN | ≤ 0.2
13 | QMRS | 0.691
14 | QMRP | 0.291
15 | QMRD | 0.277
16 | QMRF | 0.303
17 | QMRN | 0.439
18 | QMRH | 0.584
19 | QMDN | ≤ 0.2
20 | QMIS | 0.289
21 | QMPS | 0.235
22 | AQGA | ≤ 0.2
23 | NRGC | ≤ 0.2
24 | PIMT | ≤ 0.2

Row | Variant | one-hybrid fitness for binding NBS DNA
25 | PWNH | ≤ 0.2
26 | RINY | ≤ 0.2
27 | GPRC | ≤ 0.2
28 | TMHE | ≤ 0.2
29 | KEWT | ≤ 0.2
30 | MTEF | ≤ 0.2
31 | QMAH | 0.231
32 | QMAD | ≤ 0.2
33 | QMAS | 0.389
34 | VIGG | ≤ 0.2
35 | QTVK | ≤ 0.2
36 | QTSK | 0.224
37 | QMKK | 0.436
38 | QPKK | ≤ 0.2
39 | QCKK | 0.485
40 | QMPK | ≤ 0.2
41 | QMWK | ≤ 0.2
42 | QKVK | ≤ 0.2
43 | QTKK | 0.596
44 | QKKK | 0.437
45 | QLKK | 0.346
46 | QKIK | ≤ 0.2
47 | THAP | ≤ 0.2
48 | SMSM | ≤ 0.2

Row | Variant | one-hybrid fitness for binding NBS DNA
49 | VLYQ | ≤ 0.2
50 | MNTI | ≤ 0.2
51 | MEPN | ≤ 0.2
52 | DERT | ≤ 0.2
53 | AAYK | ≤ 0.2
54 | LNIG | ≤ 0.2
55 | VYES | ≤ 0.2
56 | PHHR | ≤ 0.2
57 | NAEF | ≤ 0.2
58 | NGVK | ≤ 0.2
59 | AANT | ≤ 0.2
60 | QAKK | 0.396
61 | QIKK | 0.243
62 | QHRK | 0.362
63 | QRLK | 0.329
64 | QRVK | 0.218
65 | QAVK | ≤ 0.2
66 | QHKK | 0.416
67 | QSVK | ≤ 0.2
68 | QRKK | 0.777
69 | QSKK | 0.412
70 | QHQK | ≤ 0.2
71 | QAHK | ≤ 0.2
72 | TDTW | ≤ 0.2

Row | Variant | one-hybrid fitness for binding NBS DNA
73 | VHWG | ≤ 0.2
74 | DTCT | ≤ 0.2
75 | VLPC | ≤ 0.2
76 | GGCG | ≤ 0.2
77 | PDVF | ≤ 0.2
78 | YPIT | ≤ 0.2
79 | SGYG | ≤ 0.2
80 | SCFT | ≤ 0.2
81 | METY | ≤ 0.2
82 | RRMD | ≤ 0.2
83 | RRMP | ≤ 0.2
84 | RCMH | ≤ 0.2
85 | RRMN | 0.245
86 | RRMH | 0.403
87 | RRMS | 0.628
88 | TKWD | ≤ 0.2
89 | AEDA | ≤ 0.2
90 | APCN | ≤ 0.2
91 | YRRI | ≤ 0.2
92 | AVHL | ≤ 0.2
93 | TDRM | ≤ 0.2
94 | TYEH | ≤ 0.2
95 | HSVS | ≤ 0.2
96 | ARTM | ≤ 0.2

Row | Variant | one-hybrid fitness for binding NBS DNA
97 | HHLA | ≤ 0.2
98 | QMMT | 0.378
99 | QTMD | ≤ 0.2
100 | QYMY | 0.453
101 | QTMT | 0.551
102 | QMMF | ≤ 0.2
103 | QTMP | ≤ 0.2
104 | QMMS | 0.333
105 | QYMN | ≤ 0.2
106 | QYMS | 0.314
107 | QYMH | ≤ 0.2
108 | QYMP | ≤ 0.2
109 | QYMT | 0.416
110 | CSAE | ≤ 0.2
111 | YFMR | ≤ 0.2
112 | TNFF | ≤ 0.2
113 | AHDA | ≤ 0.2
114 | FHFL | ≤ 0.2
115 | CNVL | ≤ 0.2
116 | HYMT | ≤ 0.2
117 | QRMT | 0.729
118 | QRMG | 0.329
119 | QIMT | 0.219
120 | QLMT | 0.34

Row | Variant | one-hybrid fitness for binding NBS DNA
121 | QRMC | 0.333
122 | QKMN | ≤ 0.2
123 | QPMT | ≤ 0.2
124 | QAMT | 0.346
125 | QKMY | 0.224
126 | QKMT | 0.424
127 | QCMT | 0.477
128 | QSMT | 0.368
129 | QLVV | ≤ 0.2
130 | KKDV | ≤ 0.2
131 | RLWA | ≤ 0.2
132 | WGTT | ≤ 0.2
133 | PARD | ≤ 0.2
134 | RCAQ | ≤ 0.2
135 | FSIR | ≤ 0.2
136 | RTFH | ≤ 0.2
137 | RTFP | ≤ 0.2
138 | RTAQ | ≤ 0.2
139 | RTAT | 0.499
140 | RTFT | 0.417
141 | RTAF | ≤ 0.2
142 | YRWR | ≤ 0.2
143 | QYAW | ≤ 0.2
144 | CWPD | ≤ 0.2

Row | Variant | one-hybrid fitness for binding NBS DNA
145 | IVKR | ≤ 0.2
146 | TREN | ≤ 0.2
147 | RVKH | 0.321
148 | RVVT | 0.261
149 | RVVR | 0.3
150 | RVKP | ≤ 0.2
151 | RVKR | 0.665
152 | RVKS | 0.578
153 | RVKD | ≤ 0.2
154 | RVKN | 0.203
155 | RVKT | 0.652
156 | DVAM | ≤ 0.2
157 | FLSS | ≤ 0.2
158 | SKYT | ≤ 0.2
159 | PHGE | ≤ 0.2
160 | KVPL | ≤ 0.2
161 | QVKQ | 0.241
162 | QVVT | 0.248
163 | QVYY | ≤ 0.2
164 | QVKY | 0.383
165 | QVKS | 0.49
166 | QVKT | 0.564
167 | QVKM | 0.229
168 | QVKP | ≤ 0.2

Row | Variant | one-hybrid fitness for binding NBS DNA
169 | QVVY | ≤ 0.2
170 | QVKH | 0.38
171 | QVKN | ≤ 0.2
172 | QVKD | ≤ 0.2
173 | MVLL | ≤ 0.2
174 | KYVG | ≤ 0.2
175 | NCLS | ≤ 0.2
176 | FLLI | ≤ 0.2
177 | SFTN | ≤ 0.2
178 | QSWH | ≤ 0.2
179 | PPWR | ≤ 0.2
180 | RQTS | 0.436
181 | RQTP | ≤ 0.2
182 | RQTN | ≤ 0.2
183 | RQTD | ≤ 0.2
184 | RQTH | ≤ 0.2
185 | RQTQ | ≤ 0.2
186 | RQTR | 0.497
187 | RQTM | ≤ 0.2
188 | RQTT | 0.487
189 | KQNL | ≤ 0.2
190 | SITL | ≤ 0.2
191 | CLCV | ≤ 0.2
192 | LGTW | ≤ 0.2

Row | Variant | one-hybrid fitness for binding NBS DNA
193 | DDVR | ≤ 0.2
194 | LTIS | ≤ 0.2
195 | VYRA | ≤ 0.2
196 | IHWG | ≤ 0.2
197 | RKQT | 0.606
198 | RKQP | ≤ 0.2
199 | RKCT | 0.583
200 | RKCQ | ≤ 0.2
201 | RKRG | 0.238
202 | RSLT | 0.292
203 | RCLT | 0.436
204 | RKQH | ≤ 0.2
205 | RKRQ | 0.246
206 | RPLT | ≤ 0.2
207 | RKRT | 0.676
208 | RKCM | ≤ 0.2
209 | YFSE | ≤ 0.2
210 | GPRA | ≤ 0.2
211 | PFTR | ≤ 0.2
212 | YKRA | ≤ 0.2
213 | NSHG | ≤ 0.2
214 | NIIS | ≤ 0.2
215 | GQRS | ≤ 0.2
216 | NYVI | ≤ 0.2

Row | Variant | one-hybrid fitness for binding NBS DNA
217 | EAFS | ≤ 0.2
218 | LCHL | ≤ 0.2
219 | RTLP | ≤ 0.2
220 | RKGM | 0.218
221 | RKNQ | ≤ 0.2
222 | RTLY | ≤ 0.2
223 | RFWT | ≤ 0.2
224 | RKNT | 0.698
225 | RKGQ | ≤ 0.2
226 | RIWT | 0.279
227 | RTLT | 0.461
228 | RKNG | ≤ 0.2
229 | RKGT | 0.649
230 | RKWT | 0.456
231 | RNGC | ≤ 0.2
232 | RYHW | ≤ 0.2
233 | PRPF | ≤ 0.2
234 | RYAS | 0.342
235 | NTFG | ≤ 0.2
236 | PTNR | ≤ 0.2
237 | VRMT | ≤ 0.2
238 | RKDF | ≤ 0.2
239 | RKLK | ≤ 0.2
240 | RKSC | 0.273

Row | Variant | one-hybrid fitness for binding NBS DNA
241 | RKST | 0.639
242 | RKYT | 0.643
243 | RKIT | 0.361
244 | RKDT | 0.498
245 | RKLY | ≤ 0.2
246 | RKSF | ≤ 0.2
247 | RKPT | 0.236
248 | RKLT | 0.579
249 | IDAR | ≤ 0.2
250 | TMSR | ≤ 0.2
251 | SFKS | ≤ 0.2
252 | WVLY | ≤ 0.2
253 | SIAR | ≤ 0.2
254 | RKVI | ≤ 0.2
255 | KPTD | ≤ 0.2
256 | SPSM | ≤ 0.2
257 | RVWC | ≤ 0.2
258 | RPWT | ≤ 0.2
259 | RCWT | 0.418
260 | RKHH | 0.245
261 | RSWT | 0.215
262 | RKHT | 0.645
263 | RKHP | ≤ 0.2
264 | NLDC | ≤ 0.2

Row | Variant | one-hybrid fitness for binding NBS DNA
265 | PTPS | ≤ 0.2
266 | QRQH | 0.544
267 | QRQN | 0.402
268 | QLQQ | ≤ 0.2
269 | QRQQ | 0.397
270 | QRQC | 0.362
271 | QHQH | ≤ 0.2
272 | QREQ | ≤ 0.2
273 | QRQF | 0.323
274 | QSQM | ≤ 0.2
275 | QRQM | 0.395
276 | QCQH | 0.222
277 | QCQM | ≤ 0.2
278 | WQMR | ≤ 0.2
279 | TQQR | ≤ 0.2
280 | EVHL | ≤ 0.2
281 | DGGN | ≤ 0.2
282 | RFYH | ≤ 0.2
283 | ATCR | ≤ 0.2
284 | LYYL | ≤ 0.2
285 | KGWY | ≤ 0.2
286 | YQPD | ≤ 0.2
287 | QRQS | 0.688
288 | QRQD | 0.228

Row | Variant | one-hybrid fitness for binding NBS DNA
289 | QRQP | 0.222
290 | NYIC | ≤ 0.2
291 | TPDF | ≤ 0.2
292 | QTTP | ≤ 0.2
293 | QTTN | 0.236
294 | QTTD | ≤ 0.2
295 | QTTS | 0.528
296 | QTTH | 0.385
297 | QTTC | 0.223
298 | DYIR | ≤ 0.2
299 | VVWY | ≤ 0.2
300 | HIDC | ≤ 0.2
301 | RPWS | ≤ 0.2
302 | RKYD | ≤ 0.2
303 | RKRN | 0.258
304 | RCWS | 0.388
305 | RKWS | 0.467
306 | RKYS | 0.562
307 | RKRS | 0.666
308 | RKWD | ≤ 0.2
309 | RKRP | ≤ 0.2
310 | RSWS | 0.238
311 | RKYP | ≤ 0.2
312 | RKWN | ≤ 0.2
